Results as given in article PMC10812921, “Transcriptional Coactivator BOB1 (OBF1, OCA-B) Modulates the Specificity of DNA Recognition by the POU-Domain Factors OCT1 and OCT2 in a Monomeric Configuration”.

Columns and labels:
[1] = molecular target: POU1 (OCT1 POU domain) (human, UniProt P14859 260-458); test: EMSA-SELEX-seq; no BOB1; 20 mM Tris-HCl pH 7.6, 140 mM NaCl, 10% glycerol, 0.5 mM EDTA, 0.05% Triton X-100, 0.1 mg/mL BSA, 0.1 mg/mL poly(dI-dC), 5 mM DTT, room temperature, 20 min; high values mean tight binding; conditions: protein: recombinant; dsDNA, one strand shown
Sequence of POU1 (OCT1 POU domain) (P14859 260-458): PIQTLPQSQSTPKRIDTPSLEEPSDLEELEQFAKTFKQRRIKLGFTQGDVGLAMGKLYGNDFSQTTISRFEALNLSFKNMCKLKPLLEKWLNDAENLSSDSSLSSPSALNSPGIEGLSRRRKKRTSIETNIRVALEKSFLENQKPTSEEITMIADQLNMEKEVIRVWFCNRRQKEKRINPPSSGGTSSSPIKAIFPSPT
Summary of the method: (§1)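 Tagged POU-domain proteins were expressed in E. coli BL21, purified under denaturing conditions and renatured. Then 30 ng was mixed with 300 ng of a PCR-amplified double-stranded random 35-nt library, with or without 28 ng coactivator protein, in 20 μL Tris–HCl pH 7.6 binding buffer for 20 min at RT. Complex bands were cut from native 6% PAGE, eluted and PCR-amplified over four rounds, then Illumina-sequenced. Binding preference is the percentage of sequenced 8-mers matching a motif pattern.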

[2] = molecular target: T1, POU2 (OCT2 POU domain) (human, UniProt P09086 175-386); test: as above; conditions: protein: recombinant; dsDNA, one strand shown
T1 sequence: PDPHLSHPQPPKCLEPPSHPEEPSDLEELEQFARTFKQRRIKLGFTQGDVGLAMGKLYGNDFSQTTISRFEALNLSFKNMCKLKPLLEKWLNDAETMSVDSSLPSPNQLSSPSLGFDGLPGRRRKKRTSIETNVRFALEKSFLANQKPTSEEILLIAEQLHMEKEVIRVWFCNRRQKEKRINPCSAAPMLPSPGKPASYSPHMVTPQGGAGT
Summary of the method: as §1

[3] = molecular target: POU1 (OCT1 POU domain);BOB1 (OBF1, OCA-B) (human;human, UniProt P14859;Q16633 260-458;1-256, |); test: EMSA-SELEX-seq; with BOB1 (ternary complex band); 20 mM Tris-HCl pH 7.6, 140 mM NaCl, 10% glycerol, 0.5 mM EDTA, 0.05% Triton X-100, 0.1 mg/mL BSA, 0.1 mg/mL poly(dI-dC), 5 mM DTT, room temperature, 20 min; high values mean tight binding; conditions: protein: recombinant;recombinant; copies: 1;1; dsDNA, one strand shown
Summary of the method: as §1

[4] = molecular target: T2, POU2 (OCT2 POU domain);BOB1 (OBF1, OCA-B) (human;human, UniProt P09086;Q16633 175-386;1-256, |); test: as above; conditions: protein: recombinant;recombinant; copies: 1;1; dsDNA, one strand shown
T2 sequence 1: T1 sequence
T2 sequence 2: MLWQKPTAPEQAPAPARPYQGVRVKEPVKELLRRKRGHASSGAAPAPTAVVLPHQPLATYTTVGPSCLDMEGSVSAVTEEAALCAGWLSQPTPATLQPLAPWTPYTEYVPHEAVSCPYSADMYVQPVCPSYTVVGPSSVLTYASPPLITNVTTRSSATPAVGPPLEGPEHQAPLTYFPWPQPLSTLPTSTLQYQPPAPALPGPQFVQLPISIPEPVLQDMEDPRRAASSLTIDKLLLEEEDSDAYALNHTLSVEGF
Summary of the method: as §1

Sequence	binding signal [1]	binding signal [2]	binding signal [3]	binding signal [4]
ACCCAAAT	0.0477 % of ANNNNAAN 8-mers	0.0391 % of ANNNNAAN 8-mers	0.0753 % of ANNNNAAN 8-mers	0.0355 % of ANNNNAAN 8-mers
AATGGAAC	0.0439 % of ANNNNAAN 8-mers	0.0466 % of ANNNNAAN 8-mers	0.0449 % of ANNNNAAN 8-mers	0.0528 % of ANNNNAAN 8-mers
AGGGTAAT	0.186 % of ANNNNAAN 8-mers	0.279 % of ANNNNAAN 8-mers	0.12 % of ANNNNAAN 8-mers	0.129 % of ANNNNAAN 8-mers
AAGAGAAC	0.0271 % of ANNNNAAN 8-mers	0.0391 % of ANNNNAAN 8-mers	0.0285 % of ANNNNAAN 8-mers	0.0289 % of ANNNNAAN 8-mers
AGCCAAAG	0.0286 % of ANNNNAAN 8-mers	0.0219 % of ANNNNAAN 8-mers	0.0363 % of ANNNNAAN 8-mers	0.019 % of ANNNNAAN 8-mers
AGTCGAAG	0.0305 % of ANNNNAAN 8-mers	0.0357 % of ANNNNAAN 8-mers	0.023 % of ANNNNAAN 8-mers	0.0347 % of ANNNNAAN 8-mers
ATCCAAAC	0.0233 % of ANNNNAAN 8-mers	0.0178 % of ANNNNAAN 8-mers	0.0343 % of ANNNNAAN 8-mers	0.0264 % of ANNNNAAN 8-mers
ATCCGAAC	0.0217 % of ANNNNAAN 8-mers	0.0219 % of ANNNNAAN 8-mers	0.0238 % of ANNNNAAN 8-mers	0.0198 % of ANNNNAAN 8-mers
AGGACAAG	0.0263 % of ANNNNAAN 8-mers	0.0293 % of ANNNNAAN 8-mers	0.0297 % of ANNNNAAN 8-mers	0.0289 % of ANNNNAAN 8-mers
ACGGGAAG	0.0332 % of ANNNNAAN 8-mers	0.0339 % of ANNNNAAN 8-mers	0.0254 % of ANNNNAAN 8-mers	0.0347 % of ANNNNAAN 8-mers
AAATTAAA	0.328 % of ANNNNAAN 8-mers	0.349 % of ANNNNAAN 8-mers	0.213 % of ANNNNAAN 8-mers	0.217 % of ANNNNAAN 8-mers
ATAACAAA	0.098 % of ANNNNAAN 8-mers	0.0909 % of ANNNNAAN 8-mers	0.1 % of ANNNNAAN 8-mers	0.0883 % of ANNNNAAN 8-mers
AGACGAAG	0.0198 % of ANNNNAAN 8-mers	0.019 % of ANNNNAAN 8-mers	0.0203 % of ANNNNAAN 8-mers	0.0272 % of ANNNNAAN 8-mers
AATCCAAG	0.0324 % of ANNNNAAN 8-mers	0.0339 % of ANNNNAAN 8-mers	0.0425 % of ANNNNAAN 8-mers	0.0371 % of ANNNNAAN 8-mers
ATCCAAAT	0.131 % of ANNNNAAN 8-mers	0.11 % of ANNNNAAN 8-mers	0.209 % of ANNNNAAN 8-mers	0.133 % of ANNNNAAN 8-mers
AAAACAAT	0.0736 % of ANNNNAAN 8-mers	0.0604 % of ANNNNAAN 8-mers	0.0913 % of ANNNNAAN 8-mers	0.0735 % of ANNNNAAN 8-mers
AATCAAAG	0.0854 % of ANNNNAAN 8-mers	0.0857 % of ANNNNAAN 8-mers	0.122 % of ANNNNAAN 8-mers	0.0916 % of ANNNNAAN 8-mers
ACCAGAAA	0.029 % of ANNNNAAN 8-mers	0.0242 % of ANNNNAAN 8-mers	0.0254 % of ANNNNAAN 8-mers	0.0157 % of ANNNNAAN 8-mers
AAGTCAAA	0.141 % of ANNNNAAN 8-mers	0.113 % of ANNNNAAN 8-mers	0.258 % of ANNNNAAN 8-mers	0.165 % of ANNNNAAN 8-mers
AGTCTAAC	0.021 % of ANNNNAAN 8-mers	0.0207 % of ANNNNAAN 8-mers	0.0199 % of ANNNNAAN 8-mers	0.0231 % of ANNNNAAN 8-mers
AGGAGAAG	0.045 % of ANNNNAAN 8-mers	0.0472 % of ANNNNAAN 8-mers	0.0507 % of ANNNNAAN 8-mers	0.0438 % of ANNNNAAN 8-mers
ATCAGAAA	0.0446 % of ANNNNAAN 8-mers	0.0529 % of ANNNNAAN 8-mers	0.0546 % of ANNNNAAN 8-mers	0.0438 % of ANNNNAAN 8-mers
ATTGTAAC	0.0362 % of ANNNNAAN 8-mers	0.0374 % of ANNNNAAN 8-mers	0.0336 % of ANNNNAAN 8-mers	0.0371 % of ANNNNAAN 8-mers
ATGTCAAC	0.0214 % of ANNNNAAN 8-mers	0.023 % of ANNNNAAN 8-mers	0.0273 % of ANNNNAAN 8-mers	0.0215 % of ANNNNAAN 8-mers
